# Test results as given in the supplement of paper PMC10037445.
# In all, about 2,900 compounds were measured (“NF-kB SEAP reporter activity, fold change vs agonist alone”: median about 0.99, highest 2% from about 2.6 on). The full list was thinned out, with the highest values kept by preference.
# Columns and labels:
# RAW-Dual [1] = assay: NF-kB SEAP reporter activity, fold change vs agonist alone; higher = enhanced NF-kB activity; details: cytotoxicity flag (confluency mask): not cytotoxic
# Method in brief: (§1)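 RAW-Dual macrophages (50,000 cells/well in DMEM, 384-well plates) received 50 nL of library stock by pin tool, then a PRR agonist 1 h later, and were kept at 37 °C, 5% CO2. After 20 hours, supernatant was read for IRF by QuantiLuc luminescence and for NF-κB by QuantiBlue absorbance at 620 nm. Reporter activity is fold change over agonist-alone wells. Cytotoxic wells had IncuCyte confluency below 70% of agonist controls in both mask sets.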
# RAW-Dual [2] = assay: NF-kB SEAP reporter activity, fold change vs agonist alone; cytotoxicity flag (confluency mask): not cytotoxic; higher = enhanced NF-kB activity
# Method in brief: as §1
# [3] = library stock concentration (final ~1000-fold dilution): 10 mM, agonist: Imiquimod (TLR7) […]
# [4] = library stock concentration (final ~1000-fold dilution): 10 mM, agonist: MPLA (TLR4) […]
# [5] = agonist: ODN 1826 (TLR9) 0.5 ug/mL
# [6] = agonist: Pam2CSK4 (TLR2/6) 0.1 ug/mL
# [7] = agonist: Pam3CSK4 (TLR2/1) 0.1 ug/mL
# [8] = library stock concentration (final ~1000-fold dilution): 10 mM water, agonist: Imiquimod (TLR7) […]
# [9] = library stock concentration (final ~1000-fold dilution): 10 mM water, agonist: MPLA (TLR4) […]
smiles,measurement,setting,value
COc1nc(N)nc2c1ncn2C1OC(CO)C(O)C1O (stereo unspecified),NF-kB SEAP reporter activity,RAW-Dual [1]; [3],0.924
same,NF-kB SEAP reporter activity,RAW-Dual [1]; [4],0.994
COc1nc(N)nc2c1ncn2C1OC(CO)C(O)C1O (stereo unspecified) (library stock concentration (final ~1000-fold dilution): 10 mM),NF-kB SEAP reporter activity,RAW-Dual [2]; agonist: LPS (TLR4) 0.1 ug/mL,1.43
same,NF-kB SEAP reporter activity,RAW-Dual [2]; [5],0.996
same,NF-kB SEAP reporter activity,RAW-Dual [2]; [6],1.08
same,NF-kB SEAP reporter activity,RAW-Dual [2]; [7],1.23
CCOc1ccc(CC2NC(=O)CCSSCC(C(=O)N3CCCC3C(=O)NC(CCCN)C(=O)NCC(N)=O)NC(=O)C(CC(N)=O)NC(=O)C(C(C)O)NC(=O)C(C(C)CC)NC2=O)cc1 (stereo unspecified) (library stock concentration (final ~1000-fold dilution): 10 mM water),NF-kB SEAP reporter activity,RAW-Dual [2]; agonist: LPS (TLR4) 0.1 ug/mL,1.22
same,NF-kB SEAP reporter activity,RAW-Dual [2]; [5],1.15
same,NF-kB SEAP reporter activity,RAW-Dual [2]; [6],1.22
same,NF-kB SEAP reporter activity,RAW-Dual [2]; [7],1.02
CCOc1ccc(CC2NC(=O)CCSSCC(C(=O)N3CCCC3C(=O)NC(CCCN)C(=O)NCC(N)=O)NC(=O)C(CC(N)=O)NC(=O)C(C(C)O)NC(=O)C(C(C)CC)NC2=O)cc1 (stereo unspecified),NF-kB SEAP reporter activity,RAW-Dual [1]; [8],0.981
same,NF-kB SEAP reporter activity,RAW-Dual [1]; [9],1.06
COc1cc2c(cc1OC)C(=O)C(CC1CCN(Cc3ccccc3)CC1)C2.Cl (stereo unspecified) (library stock concentration (final ~1000-fold dilution): 10 mM water),NF-kB SEAP reporter activity,RAW-Dual [2]; agonist: LPS (TLR4) 0.1 ug/mL,1.35
same,NF-kB SEAP reporter activity,RAW-Dual [2]; [5],1.16
same,NF-kB SEAP reporter activity,RAW-Dual [2]; [6],1.28
same,NF-kB SEAP reporter activity,RAW-Dual [2]; [7],1.29
COc1cc2c(cc1OC)C(=O)C(CC1CCN(Cc3ccccc3)CC1)C2.Cl (stereo unspecified),NF-kB SEAP reporter activity,RAW-Dual [1]; [8],0.84
same,NF-kB SEAP reporter activity,RAW-Dual [1]; [9],1.08
COC(=O)NC(C(=O)NC(Cc1ccccc1)C(O)CN(Cc1ccc(-c2ccccn2)cc1)NC(=O)C(NC(=O)OC)C(C)(C)C)C(C)(C)C (stereo unspecified),NF-kB SEAP reporter activity,RAW-Dual [1]; [4],0.961
COC(=O)NC(C(=O)NC(Cc1ccccc1)C(O)CN(Cc1ccc(-c2ccccn2)cc1)NC(=O)C(NC(=O)OC)C(C)(C)C)C(C)(C)C (stereo unspecified) (library stock concentration (final ~1000-fold dilution): 10 mM),NF-kB SEAP reporter activity,RAW-Dual [2]; agonist: LPS (TLR4) 0.1 ug/mL,1.03
same,NF-kB SEAP reporter activity,RAW-Dual [2]; [5],1.02
same,NF-kB SEAP reporter activity,RAW-Dual [2]; [6],1.11
same,NF-kB SEAP reporter activity,RAW-Dual [2]; [7],0.79
COC(=O)NC(C(=O)NC(Cc1ccccc1)C(O)CN(Cc1ccc(-c2ccccn2)cc1)NC(=O)C(NC(=O)OC)C(C)(C)C)C(C)(C)C.O=S(=O)(O)O (stereo unspecified) (library stock concentration (final ~1000-fold dilution): 10 mM),NF-kB SEAP reporter activity,RAW-Dual [2]; agonist: LPS (TLR4) 0.1 ug/mL,1.54
same,NF-kB SEAP reporter activity,RAW-Dual [2]; [5],2.67
same,NF-kB SEAP reporter activity,RAW-Dual [2]; [6],1.47
same,NF-kB SEAP reporter activity,RAW-Dual [2]; [7],1.68
COC(=O)NC(C(=O)NC(Cc1ccccc1)C(O)CN(Cc1ccc(-c2ccccn2)cc1)NC(=O)C(NC(=O)OC)C(C)(C)C)C(C)(C)C.O=S(=O)(O)O (stereo unspecified),NF-kB SEAP reporter activity,RAW-Dual [1]; [3],2.01
same,NF-kB SEAP reporter activity,RAW-Dual [1]; [4],1.56
CC(C)CC(NC(=O)C(Cc1ccccc1)CC(O)C(Cc1ccccc1)NC(=O)OC(C)(C)C)C(=O)NC(Cc1ccccc1)C(N)=O (stereo unspecified) (library stock concentration (final ~1000-fold dilution): 10 mM),NF-kB SEAP reporter activity,RAW-Dual [2]; agonist: LPS (TLR4) 0.1 ug/mL,1.25
same,NF-kB SEAP reporter activity,RAW-Dual [2]; [5],0.998
same,NF-kB SEAP reporter activity,RAW-Dual [2]; [6],0.929
same,NF-kB SEAP reporter activity,RAW-Dual [2]; [7],0.958
CC(C)CC(NC(=O)C(Cc1ccccc1)CC(O)C(Cc1ccccc1)NC(=O)OC(C)(C)C)C(=O)NC(Cc1ccccc1)C(N)=O (stereo unspecified),NF-kB SEAP reporter activity,RAW-Dual [1]; [3],0.843
same,NF-kB SEAP reporter activity,RAW-Dual [1]; [4],1.02
CC(C)C1=CC2=CCC3C(C)(C(=O)O)CCCC3(C)C2CC1 (stereo unspecified) (library stock concentration (final ~1000-fold dilution): 10 mM),NF-kB SEAP reporter activity,RAW-Dual [2]; agonist: LPS (TLR4) 0.1 ug/mL,0.876
same,NF-kB SEAP reporter activity,RAW-Dual [2]; [5],0.965
same,NF-kB SEAP reporter activity,RAW-Dual [2]; [6],1.03
same,NF-kB SEAP reporter activity,RAW-Dual [2]; [7],0.83
CC(C)C1=CC2=CCC3C(C)(C(=O)O)CCCC3(C)C2CC1 (stereo unspecified),NF-kB SEAP reporter activity,RAW-Dual [1]; [4],1.07
CC(C)CC(=O)NC(C(=O)NC(C(=O)NC(CC(C)C)C(O)CC(=O)NC(C)C(=O)NC(CC(C)C)C(O)CC(=O)O)C(C)C)C(C)C (stereo unspecified) (library stock concentration (final ~1000-fold dilution): 10 mM),NF-kB SEAP reporter activity,RAW-Dual [2]; agonist: LPS (TLR4) 0.1 ug/mL,0.983
same,NF-kB SEAP reporter activity,RAW-Dual [2]; [5],0.596
same,NF-kB SEAP reporter activity,RAW-Dual [2]; [6],1
same,NF-kB SEAP reporter activity,RAW-Dual [2]; [7],0.967
CC(C)CC(=O)NC(C(=O)NC(C(=O)NC(CC(C)C)C(O)CC(=O)NC(C)C(=O)NC(CC(C)C)C(O)CC(=O)O)C(C)C)C(C)C (stereo unspecified),NF-kB SEAP reporter activity,RAW-Dual [1]; [3],1.01
same,NF-kB SEAP reporter activity,RAW-Dual [1]; [4],1
CCOCc1nc2c(N)nc3ccccc3c2n1CC(C)(C)O (library stock concentration (final ~1000-fold dilution): 3.2 mM),NF-kB SEAP reporter activity,RAW-Dual [2]; agonist: LPS (TLR4) 0.1 ug/mL,3.55
same,NF-kB SEAP reporter activity,RAW-Dual [2]; [5],1.69
same,NF-kB SEAP reporter activity,RAW-Dual [2]; [6],0.415
same,NF-kB SEAP reporter activity,RAW-Dual [2]; [7],0.673
CCOCc1nc2c(N)nc3ccccc3c2n1CC(C)(C)O,NF-kB SEAP reporter activity,"RAW-Dual [1]; library stock concentration (final ~1000-fold dilution): 3.2 mM, agonist: Imiquimod (TLR7) […]",1.27
same,NF-kB SEAP reporter activity,"RAW-Dual [1]; library stock concentration (final ~1000-fold dilution): 3.2 mM, agonist: MPLA (TLR4) […]",2.17
CC(=O)NC1C(NC(=N)N)C=C(C(=O)O)OC1C(O)C(O)CO (stereo unspecified),NF-kB SEAP reporter activity,RAW-Dual [1]; [8],0.917
same,NF-kB SEAP reporter activity,RAW-Dual [1]; [9],1.03
CC(=O)NC1C(NC(=N)N)C=C(C(=O)O)OC1C(O)C(O)CO (stereo unspecified) (library stock concentration (final ~1000-fold dilution): 10 mM water),NF-kB SEAP reporter activity,RAW-Dual [2]; agonist: LPS (TLR4) 0.1 ug/mL,1.37
same,NF-kB SEAP reporter activity,RAW-Dual [2]; [5],1.17
same,NF-kB SEAP reporter activity,RAW-Dual [2]; [6],1.19
same,NF-kB SEAP reporter activity,RAW-Dual [2]; [7],1.07
O=c1cc(-c2cccc3c2Sc2ccccc2S3)oc(N2CCOCC2)c1,NF-kB SEAP reporter activity,RAW-Dual [1]; [3],1.04
same,NF-kB SEAP reporter activity,RAW-Dual [1]; [4],2.17
CC1CN(CC(=O)Nc2ccc3c(c2)Cc2cccc(-c4cc(=O)cc(N5CCOCC5)o4)c2S3)CC(C)O1 (stereo unspecified) (library stock concentration (final ~1000-fold dilution): 10 mM),NF-kB SEAP reporter activity,RAW-Dual [2]; agonist: LPS (TLR4) 0.1 ug/mL,5.33
same,NF-kB SEAP reporter activity,RAW-Dual [2]; [5],0.922
same,NF-kB SEAP reporter activity,RAW-Dual [2]; [6],1.36
same,NF-kB SEAP reporter activity,RAW-Dual [2]; [7],1.99
CC1CN(CC(=O)Nc2ccc3c(c2)Cc2cccc(-c4cc(=O)cc(N5CCOCC5)o4)c2S3)CC(C)O1 (stereo unspecified),NF-kB SEAP reporter activity,RAW-Dual [1]; [3],1.54
same,NF-kB SEAP reporter activity,RAW-Dual [1]; [4],2.82
